In publication PMC7862700, “An all-to-all approach to the identification of sequence-specific readers for epigenetic DNA modifications on cytosine”:

Experiments:
Test in all cases: DAPPL (digital affinity profiling via proximity ligation, sequencing); 10 mM Tris-HCl pH 7.5, 50 mM NaCl, 1 mM DTT, 4% glycerol, room temperature, 30 min; GST-TFs on glutathione beads, 16-mer random dsDNA library, 0.1% formaldehyde crosslink after washing; high values mean tight binding
[1] = molecular target: T1, FLI1 (Homo sapiens, UniProt Q01543 1-452); conditions: protein: recombinant; tags: N-terminal GST; dsDNA, one strand shown
T1 sequence: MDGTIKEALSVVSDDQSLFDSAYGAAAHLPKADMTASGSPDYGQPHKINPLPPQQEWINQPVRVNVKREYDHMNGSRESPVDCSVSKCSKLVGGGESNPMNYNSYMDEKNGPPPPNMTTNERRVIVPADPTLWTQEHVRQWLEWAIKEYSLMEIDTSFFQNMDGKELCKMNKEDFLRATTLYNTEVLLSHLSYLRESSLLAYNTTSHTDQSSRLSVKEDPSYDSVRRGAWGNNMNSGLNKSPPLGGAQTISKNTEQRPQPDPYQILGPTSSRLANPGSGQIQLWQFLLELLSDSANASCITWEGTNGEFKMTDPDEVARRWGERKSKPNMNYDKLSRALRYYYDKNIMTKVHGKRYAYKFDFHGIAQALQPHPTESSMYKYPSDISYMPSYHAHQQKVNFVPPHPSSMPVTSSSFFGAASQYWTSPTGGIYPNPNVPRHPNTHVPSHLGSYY
Outline: (§1)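 In yeast, human transcription factors were expressed with a GST fusion, then pulled down on glutathione beads and given DNA barcodes. Pooled with a tag-only sample, they were exposed to 200 nmole of a 16-mer random double-stranded DNA library (Tris/NaCl/DTT/glycerol buffer, room temperature, 30 min), washed, crosslinked with 0.1% formaldehyde, proximity-ligated using BsaI/T4 ligase for 1 h at 37 °C, PCR-amplified and read on an Illumina NextSeq500. Each hexamer's frequency of reads for a factor, divided by the matching frequency for the tag-only sample, gives the binding signal.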

[2] = molecular target: SPI1 (Homo sapiens, UniProt P17947 1-270); conditions: protein: recombinant; tags: N-terminal GST; dsDNA, one strand shown
Outline: as §1

[3] = molecular target: HSF1 (Homo sapiens, UniProt Q00613 1-529); conditions: protein: recombinant; tags: N-terminal GST; chain copies: 3; dsDNA, one strand shown
HSF1, sequence (Q00613 whole entry): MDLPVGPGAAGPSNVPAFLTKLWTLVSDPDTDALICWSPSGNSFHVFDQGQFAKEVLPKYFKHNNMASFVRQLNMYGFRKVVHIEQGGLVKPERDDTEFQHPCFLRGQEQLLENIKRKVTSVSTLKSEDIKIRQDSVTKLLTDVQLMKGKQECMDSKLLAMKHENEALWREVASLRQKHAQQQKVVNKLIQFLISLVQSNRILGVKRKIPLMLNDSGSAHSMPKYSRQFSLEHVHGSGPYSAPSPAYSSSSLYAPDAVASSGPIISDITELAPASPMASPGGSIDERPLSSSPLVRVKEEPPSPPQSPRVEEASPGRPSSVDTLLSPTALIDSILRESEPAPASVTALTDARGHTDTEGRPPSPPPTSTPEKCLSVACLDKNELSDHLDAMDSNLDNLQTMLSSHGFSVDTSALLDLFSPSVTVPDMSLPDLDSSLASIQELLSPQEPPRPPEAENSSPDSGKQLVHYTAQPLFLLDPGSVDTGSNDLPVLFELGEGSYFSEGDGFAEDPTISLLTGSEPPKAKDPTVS
Outline: as §1

[4] = molecular target: T2, ETV2 (Homo sapiens, UniProt O00321 1-342); conditions: protein: recombinant; tags: N-terminal GST; dsDNA, one strand shown
T2 sequence: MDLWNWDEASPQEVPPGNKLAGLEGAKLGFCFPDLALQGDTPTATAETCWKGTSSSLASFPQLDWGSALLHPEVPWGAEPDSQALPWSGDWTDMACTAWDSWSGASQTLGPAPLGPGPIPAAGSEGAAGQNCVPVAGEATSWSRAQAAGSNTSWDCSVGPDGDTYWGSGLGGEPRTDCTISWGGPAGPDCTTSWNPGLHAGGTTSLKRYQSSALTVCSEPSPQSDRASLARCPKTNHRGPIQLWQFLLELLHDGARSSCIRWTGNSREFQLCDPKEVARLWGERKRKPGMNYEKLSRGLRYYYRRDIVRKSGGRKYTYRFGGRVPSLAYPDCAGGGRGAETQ
Outline: as §1

[5] = molecular target: CRX (Homo sapiens, UniProt O43186 1-299); conditions: protein: recombinant; tags: N-terminal GST; dsDNA, one strand shown
CRX, sequence (O43186 whole entry): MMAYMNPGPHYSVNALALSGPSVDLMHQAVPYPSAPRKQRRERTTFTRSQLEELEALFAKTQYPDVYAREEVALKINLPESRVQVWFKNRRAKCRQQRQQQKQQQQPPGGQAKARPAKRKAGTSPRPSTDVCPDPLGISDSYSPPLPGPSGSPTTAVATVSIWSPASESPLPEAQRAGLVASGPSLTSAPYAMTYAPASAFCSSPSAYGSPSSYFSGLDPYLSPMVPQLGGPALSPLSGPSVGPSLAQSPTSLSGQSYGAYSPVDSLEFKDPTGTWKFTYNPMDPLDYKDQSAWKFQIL
Outline: as §1

[6] = molecular target: T3, FEV (Homo sapiens, UniProt Q99581 1-238); conditions: protein: recombinant; tags: N-terminal GST; dsDNA, one strand shown
T3 sequence: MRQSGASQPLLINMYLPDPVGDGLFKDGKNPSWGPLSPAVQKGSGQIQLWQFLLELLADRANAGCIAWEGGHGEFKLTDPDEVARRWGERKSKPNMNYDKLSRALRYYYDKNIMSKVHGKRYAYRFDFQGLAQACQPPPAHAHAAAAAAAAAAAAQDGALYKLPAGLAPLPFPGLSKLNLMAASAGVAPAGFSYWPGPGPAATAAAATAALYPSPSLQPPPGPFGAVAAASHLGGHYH
Outline: as §1

[7] = molecular target: T4, ELF5 (Homo sapiens, UniProt Q9UKW6-2 1-255); conditions: protein: recombinant; tags: N-terminal GST; dsDNA, one strand shown
T4 sequence: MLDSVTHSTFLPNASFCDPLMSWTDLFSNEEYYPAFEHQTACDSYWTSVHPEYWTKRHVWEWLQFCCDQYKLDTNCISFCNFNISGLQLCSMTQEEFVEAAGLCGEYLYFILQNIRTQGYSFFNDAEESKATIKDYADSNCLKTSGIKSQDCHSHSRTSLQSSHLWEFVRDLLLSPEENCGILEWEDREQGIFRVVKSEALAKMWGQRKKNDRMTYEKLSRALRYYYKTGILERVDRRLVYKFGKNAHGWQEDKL
Outline: as §1

Sequence | binding signal [1] | binding signal [2] | binding signal [3] | binding signal [4] | binding signal [5] | binding signal [6] | binding signal [7]
CCCCAG | 1.07 fold enrichment (6-mer frequency, TF over GST control) | 1.04 fold enrichment (6-mer frequency, TF over GST control) | 1.03 fold enrichment (6-mer frequency, TF over GST control) | 1.04 fold enrichment (6-mer frequency, TF over GST control) |  |  | 
AGCTAG | 1.05 fold enrichment (6-mer frequency, TF over GST control) | 1.08 fold enrichment (6-mer frequency, TF over GST control) | 1.21 fold enrichment (6-mer frequency, TF over GST control) | 1.12 fold enrichment (6-mer frequency, TF over GST control) | 1 fold enrichment (6-mer frequency, TF over GST control) |  | 
TGGATA | 1.08 fold enrichment (6-mer frequency, TF over GST control) |  | 1.2 fold enrichment (6-mer frequency, TF over GST control) | 1.02 fold enrichment (6-mer frequency, TF over GST control) | 1.34 fold enrichment (6-mer frequency, TF over GST control) | 1.03 fold enrichment (6-mer frequency, TF over GST control) | 1.04 fold enrichment (6-mer frequency, TF over GST control)
TCTAGA | 1.05 fold enrichment (6-mer frequency, TF over GST control) |  | 6.17 fold enrichment (6-mer frequency, TF over GST control) |  | 2.19 fold enrichment (6-mer frequency, TF over GST control) |  | 
CTAGAA | 1.06 fold enrichment (6-mer frequency, TF over GST control) |  | 6.29 fold enrichment (6-mer frequency, TF over GST control) | 1.03 fold enrichment (6-mer frequency, TF over GST control) | 2.13 fold enrichment (6-mer frequency, TF over GST control) |  | 
TTAGAT | 1.05 fold enrichment (6-mer frequency, TF over GST control) |  | 1.49 fold enrichment (6-mer frequency, TF over GST control) | 1.16 fold enrichment (6-mer frequency, TF over GST control) | 2.04 fold enrichment (6-mer frequency, TF over GST control) | 1.01 fold enrichment (6-mer frequency, TF over GST control) | 
TGATAG | 1.14 fold enrichment (6-mer frequency, TF over GST control) | 1.01 fold enrichment (6-mer frequency, TF over GST control) | 1.02 fold enrichment (6-mer frequency, TF over GST control) | 1.09 fold enrichment (6-mer frequency, TF over GST control) | 1.01 fold enrichment (6-mer frequency, TF over GST control) |  | 
CTTAAG | 1.06 fold enrichment (6-mer frequency, TF over GST control) | 1 fold enrichment (6-mer frequency, TF over GST control) | 1.7 fold enrichment (6-mer frequency, TF over GST control) | 1.13 fold enrichment (6-mer frequency, TF over GST control) | 2.69 fold enrichment (6-mer frequency, TF over GST control) | 1.05 fold enrichment (6-mer frequency, TF over GST control) | 1.09 fold enrichment (6-mer frequency, TF over GST control)
TGATTA | 1.07 fold enrichment (6-mer frequency, TF over GST control) |  | 1.58 fold enrichment (6-mer frequency, TF over GST control) | 1.07 fold enrichment (6-mer frequency, TF over GST control) | 2.23 fold enrichment (6-mer frequency, TF over GST control) |  | 1.03 fold enrichment (6-mer frequency, TF over GST control)
GCTAGT | 1.1 fold enrichment (6-mer frequency, TF over GST control) | 1.13 fold enrichment (6-mer frequency, TF over GST control) | 1.12 fold enrichment (6-mer frequency, TF over GST control) | 1.07 fold enrichment (6-mer frequency, TF over GST control) |  | 1.03 fold enrichment (6-mer frequency, TF over GST control) | 
